Reference: PubChem BioAssay (NCI)
This is part of a sample that, as a whole, favours compounds with a hit. Of some 83,000 tested, about 20% had one in any assay.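 Percent growth is the endpoint: 0 to 100 indicates growth inhibition (40 means 60% inhibition), 0 means no net growth, and negative values indicate cell death.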 A number with no mark means an inactive call. Calls of active or inactive are those of the source. Rule for the calls: active = growth percent below 10; inactive = the rest.

Tested on: HL-60(TB) leukemia
Experiment: NCI-60 one-dose screen, 48 h (100 = growth as untreated, 0 = no growth, -100 = all killed)
Conditions: 10 µM unless noted

Row | Structure (SMILES) | growth
1 | C[C@@H]1OCC2(CCN(c3cnc(C(=O)Nc4cc(F)cc5cccnc45)cn3)CC2)[C@@H]1N | 20.4%
2 | Nc1n[nH]c2cccc(C#Cc3cccc(NC(=O)c4cccc(OC(F)(F)F)c4)c3)c12 | 17.7%
3 | Cc1ccc(C(=O)CSc2nnc(-c3ccc(-c4ccc(Cl)cc4)nc3C)o2)cc1 | 103%
4 | N#Cc1cccc(CN2CCC3=C(C2)C(=O)N(Cc2ccc(Cl)cc2)C2=NCCN23)c1 | 16.2%
5 | COc1cc2c3c(cc4c5c(ccc4c3c1OC)OCO5)N(CCN(C)C)C2=O | -17.1% (active)
6 | CNC1CCc2c(sc(NC(=O)c3ccc(C(C)(C)C)cc3)c2C(N)=O)C1 (stereo not given) | -69.3% (active)
7 | Clc1ccc2c(NCCCN3CCOCC3)c3oc4ccccc4c3nc2c1 | 37.9%
8 | C=C(C)[C@@H]1CC[C@]2(COP(=O)(OCC)OCC)CC[C@]3(C)[C@H](CC[C@@H]4[C@@]5(C)CCCNC(C)(C)[C@@H]5CC[C@]43C)[C@@H]12 | -56.4% (active)
9 | CCN1C/C(=N\S(=O)(=O)c2ccccc2)N(CC)C1=S | 100%
10 | CCCCCCCCNC(=O)c1ccc(Cn2c(CCCC)nc3c(N)nc4ccccc4c32)cc1 | -57.6% (active)
11 | COc1ccc(-c2nc(SCCC(C)C)nc(N/N=C\c3ccc(O)cc3)c2C#N)cc1 | 73.3%
12 | Cc1ccc(CSc2nc(-c3ccc(Cl)cc3)c(C#N)c(N3CCNCC3)n2)cc1 | 43.3%
13 | COC(=O)C(Cc1ccccc1)NS(=O)(=O)/N=C1\NC(=O)NC1=C(Cl)Cl (stereo not given) | 96.1%
14 | N/C(=N\OC(=O)CSc1nc2ccccc2s1)c1ccc2ccccc2c1 | 105%
15 | NS(=O)(=O)c1ccc(Nc2nc(Nc3ccccc3)nc(-n3nc(-c4ccccc4)cc3-c3ccccc3)n2)cc1 | 4.82% (active)
16 | COC1CCN(Cc2ccc3c(NNC(=O)c4cnccn4)nc4cc(F)ccc4n23)C1 (stereo not given) | -19.4% (active)
17 | Cc1cc2nc3c4cc(Cl)ccc4n(CC(=O)NCCN(C)C)c3nc2cc1C | 56%
18 | CN1CCN(c2ccc(NC(=O)Nc3ccc4c(ccn4-c4cccc(C(N)=O)n4)c3)cc2C(F)(F)F)CC1 | 66.1%
19 | N/C(=N\c1nc2c(Cl)cc(Cl)cc2s1)C(Cl)(Cl)Cl | 4.49% (active)
20 | COc1ccc(-c2cc(-c3cccc4ccccc34)n3c(n2)nc2ccccc23)cc1 | -0.785% (active)

Row | Structure (SMILES) | growth
21 | NS(=O)(=O)c1ccc(Nc2nc(SCC(=O)c3ccc(Cl)cc3)nc3c2CCCC3)cc1 | 59.3%
22 | C/C(=N\O)[C@H]1C[C@]23CC[C@]4(C)[C@H](CC[C@@H]5[C@@]6(C)CC/C(=N/O)C(C)(C)[C@@H]6CC[C@]54C)[C@H]2[C@H](C)C1(C)OC3 | 121%
23 | CC(=O)c1ccc(NC(=O)COc2ccc(C3SCC(=O)N3c3ccc(Br)cc3)cc2)cc1 (stereo not given) | 96.7%
24 | CS(=O)(=O)Nc1cc(-c2ccc3ncc(C#N)c(NCc4cccc(F)c4)c3c2)cnc1Cl | 4.11% (active)
25 | Cc1ccc(-c2nnc(SCc3ccc(O)c4ncccc34)n2-c2ccccc2)cc1 | 0.292% (active)
26 | O=C(/C=C/c1cc(Cl)ccc1Cl)Nc1ncc(Cc2ccc(Cl)cc2)s1 | -7.21% (active)
27 | COc1ccccc1-n1cc(C#N)c(N)c1C(=O)c1ccc(Cl)cc1 | 36.5%
28 | N#Cc1nc(-c2ccccc2)oc1S(=O)(=O)N1CCCCC1 | 10.5%
29 | C/C(=C(/C)C1CC1CCN(C(=O)c1ccc([N+](=O)[O-])cc1)S(=O)(=O)c1ccc(C)cc1)C1CCCCC1 (stereo not given) | 96.5%
30 | O=C(/C=C1\C=CN(CCCCCCF)c2ccccc21)n1ccc2ccccc21 | 109%
31 | Cn1ncc2ncc(-c3ccc4ncc(C#N)c(N5CCc6cc(F)c(Cl)cc65)c4c3)cc21 | 26.7%
32 | COc1ccc(NC(=O)c2sc3nc(-c4cnccn4)cc(-c4cccs4)c3c2N)cc1 | 56.2%
33 | O=S(=O)(Nc1ccc(-n2cnc3cc(-c4ccc(O)cc4)ccc32)cc1)C1CC1 | 56.9%
34 | CCCCCCNC(=O)Oc1ccc(/C(=C(/C)c2ccccc2)c2ccc(OCCN3CCCCCC3)cc2)cc1 | -39.6% (active)
35 | COc1ccc(C(=O)n2cc(C=O)c3ccccc32)cc1 | 93.7%
36 | Cn1ccnc1C(=O)/C=C/c1ccc(NC(=O)Nc2ccccc2)cc1 | -16.5% (active)
37 | O=C(Nc1ccc(F)cc1)c1cc(-c2ccc(F)cc2F)ccc1O | 0.532% (active)
38 | COc1cc2cc(Oc3ccc(NC(=O)Nc4ccc(F)c(C(F)(F)F)c4)cc3)c(C)nc2cc1OCCN(C)C | 94.3%
39 | CCN1C(=O)N(CC)C2SC(N/N=C/c3cccs3)=NC21 (stereo not given) | 1.27% (active)
40 | O=c1oc2ccc(-c3ccc(F)cc3F)cc2c(=O)n1-c1ccc(Br)cc1F | 58.8%
